Rows were chosen to be rich in hits. Some 10% of all compounds tested hit in one or more screens of this group.
MCF10A rerep = DNA re-replication induction in MCF 10a cells | MCF 10A DNA re-replication, Hoechst nuclear intensity, 48 h | Potency, µM (doses to about 46.1 µM), without a hit: top-dose activity, positive = re-replication, most hits filed as activators | 350,000 compounds, 2.9% hits | AID 624296; note: % of control where 0% means no effect; nearly all actives have a fitted effect of over 50% in size
ELG1 DNA repair = ELG1-dependent DNA repair inhibition | HEK293T ELG1-luciferase reporter, luminescence, 16 h; DNA damage induced by 5-fluorouridine | Potency, µM (top dose mostly 46.1 µM), for inactives: at the top dose activity change, negative = inhibition, usual class: inhibitors | 330,000 compounds, 2.3% hits | AID 504467; note: % is set by controls: 0 for no effect and ±100 for the full control effect; nearly all actives have a fitted effect of over 55% in size
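DMSO vehicle served as the neutral condition. Each well held 2,000 cells given 5-fluorouridine plus compound; after 16 hr at 37 °C/5% CO2, ONE-Glo was added and luciferase measured 30 min later.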
SW480 rereplic = DNA re-replication induction in SW480 cells; SW480 DNA re-replication, Hoechst DNA content imaging, 48 h; Potency, µM (doses to about 46.1 µM), without a hit: top-dose re-replication activation, usual class: activators; 340,000 compounds, 1.8% hits; AID 624297; note: % of control where 0% means no effect; nearly all actives have a fitted effect of over 55% in size
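Per well, 250 cells were exposed to pinned compound for 48 hr. Nuclear DNA was visualised with Hoechst (40 min, 37 C) and total object intensity recorded by fluorescence scanning.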
RORg inh = inhibitors of mouse ROR gamma transcriptional activity; Potency, µM (doses to about 53.6 µM), inactives show top-dose activity change, negative = inhibition, usual class: inhibitors; AID 2551; 310,000 compounds, 5.4% hits; Drosophila S2 Gal4-RORgamma UAS-luciferase reporter, 20 h; note: % is set by controls: 0 for no effect and ±100 for the full control effect; nearly all actives have a fitted effect of over 60% in size
Target sequence (P51450 whole entry, looked up, the tested form may be a part): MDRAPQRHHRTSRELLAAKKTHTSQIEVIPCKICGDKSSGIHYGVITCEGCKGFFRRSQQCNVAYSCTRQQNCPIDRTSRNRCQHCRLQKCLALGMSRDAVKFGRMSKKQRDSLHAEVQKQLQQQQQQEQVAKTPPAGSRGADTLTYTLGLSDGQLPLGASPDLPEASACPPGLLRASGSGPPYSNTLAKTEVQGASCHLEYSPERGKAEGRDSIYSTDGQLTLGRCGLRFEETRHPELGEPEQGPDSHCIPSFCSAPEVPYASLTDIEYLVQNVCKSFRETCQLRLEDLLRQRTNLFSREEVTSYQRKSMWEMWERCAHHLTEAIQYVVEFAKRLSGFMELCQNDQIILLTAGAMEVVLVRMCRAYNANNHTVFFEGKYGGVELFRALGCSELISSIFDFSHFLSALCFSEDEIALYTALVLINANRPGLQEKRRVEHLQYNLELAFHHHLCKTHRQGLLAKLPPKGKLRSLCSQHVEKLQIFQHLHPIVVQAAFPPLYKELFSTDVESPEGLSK
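A Gal4/UAS one-hybrid system in insect cells: metallothionein-promoter Gal4–ROR gamma fusion plus Photinus luciferase reporter. Copper sulfate 700 uM final, 20 hr ambient incubation, luminescent detection after 10 min with reagent.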
VP16 counter = counter-screen for ROR gamma inhibitors: Gal4-VP16 reporter | Drosophila S2 Gal4-VP16 UAS-luciferase, luminescence, 20 h | Potency, µM (titrated, usually from 53.6 µM), for the others: at the highest dose activity, negative = inhibition, usual class: inhibitors | 310,000 compounds, 3.5% hits | AID 2546;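 note: Gal4-VP16 expression switched on by copper sulfate through the metallothionein promoter; % is set by controls: 0 for no effect and ±100 for the full control effect; nearly all actives have a fitted effect of over 50% in size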
Numbers without * were called inactive; ? = inconclusive; . = no result given; [ ] = remark or other dose. Calls come from the whole dose curve; as a rule, active = well fitted curve in the direction sought with a large enough effect; inconclusive = small, poorly fitted or top-dose-only effect, or another doubt; inactive = no such curve, though single readings can be large; an effect the other way counts as inactive or inconclusive. Potency is the fitted concentration of half-maximal effect.

SMILES	MCF10A rerep	ELG1 DNA repair	SW480 rereplic	RORg inh	VP16 counter
C#CCOCCOCCOCCNc1nc(N2CCN(C(=O)Cn3cc(CCCCN)nn3)CC2)nc(N2CCN(C(=O)[C@H](Cc3ccc(O)cc3)n3cc(CCO)nn3)CC2)n1	3.66µM*	.	4.7%[9.22 µM]	.	.
Fc1cc(NC(=S)NCc2ccc(CNC(=S)Nc3ccc(Cl)c(F)c3)cc2)ccc1Cl	?	-5.3%	10.7%	-33.3%	-9.8%
O=C(COc1ccccc1)Nc1c2c(nn1-c1ccccc1)CS(=O)(=O)C2	?	-4.7%	-10.1%	4.3%	4.0%
COc1ccc(NC(=S)N(CCCN2CCOCC2)Cc2cn(C)c3ccccc23)cc1	?	-26.4%	?	?	?
CCCNC(=O)OC[C@@H]1O[C@H](CCO/N=C(\C)CCN2CCc3nc(CC)c(CC)cc3C2)C=C[C@@H]1Oc1ccc(OC)cc1	.	.	.	-6.4%[10 µM]	-0.9%[10 µM]
O=C(Nc1ccc(Cl)cc1)Nc1nnc(CSCc2ccccc2Cl)s1	123.3%	10.3µM*	3.3%	17.0%	-21.3%
O=C(NCc1ccco1)c1ccc(S(=O)(=O)N2CCCc3ccccc32)cc1	?	?	?	-0.9%	-2.0%
Cc1ccc(N=C2NC(=O)/C(=C/c3cccnc3)S2)c(C)c1	?	-25.0%	-2.6%	-28.5%	-5.9%
Cn1c(CCc2nc3ccccc3[nH]2)nnc1SCC#N	9.5%	20.6µM*	1.2%	14.1µM*	?
Cc1cccc(NC(=O)c2sc(Cl)nc2-c2ccccc2)c1	25.8%	6.7%	-3.2%	5.6%	-2.3%
CCOc1ccc(/C=N/NC(=O)Nc2ccccc2)cc1	-4.6%	?	-5.8%	-8.0%	0.5%
O=C(NCCCCc1ccccc1)c1cccc(NC(=O)C2CC2)c1	3.3%	.	2.5%	.	.
COC(=O)CSc1nnc(NC(=O)C2CC(=O)N(c3ccc(F)cc3)C2)s1 (centres undefined)	7.9%	-21.9%	-6.4%	-0.3%	-5.7%
CC1(C)S/C(=N/N=C/c2ccco2)NC1=O	0.7%	?	3.7%	12.6µM*	7.94µM*
COc1ccc(Nc2c3ccccc3nc3ccccc23)cc1	-2.4%	?	23.1µM*	.	.
C/C(=N\NC(=O)C1COc2ccccc2O1)c1ccccn1 (centres undefined)	18.4µM*	?	13.8%	1.78µM*	2.82µM*
O=C(CC(=O)Nc1ccccc1[N+](=O)[O-])Nc1ccccc1[N+](=O)[O-]	2.4%	0.3%	2.0%	20.5%	1.3%
Cc1ccc(-n2nc3c(c2NC(=O)c2ccc(F)c(F)c2)CS(=O)(=O)C3)cc1	?	?	-2.1%	14.2%	-6.2%
O=C(NCCCN1CCCC1=O)c1cc(S(=O)(=O)N2CCOCC2)ccc1Cl	-2.8%	5.3%	0.3%	-8.4%	-3.9%
CC(=O)Nc1ccc2c(CSc3nnc(-c4cccnc4)n3-c3ccc(C)cc3C)cc(=O)oc2c1	2.3%	9.2µM*	-17.9%	28.5%	2.8%
O=C(CCCN1C(=O)/C(=C\c2cccs2)SC1=S)Nc1cc([N+](=O)[O-])ccc1O	13.2%	3.1%	1.9%	?	20µM*
O=C1c2oc3ccc(F)cc3c(=O)c2C(c2ccc(F)cc2)N1CCCN1CCOCC1 (centres undefined)	5.2%	.	-5.6%	.	.
Cn1c(=O)c2c(nc(SCc3ccccc3F)n2C)n(C)c1=O	0.1%	-16.2%	?	0.5%	-2.8%
N#Cc1c(NC(=S)NC(=O)c2ccccc2)sc2c1CCCC2	?	?	.	6.31µM*	10µM*
COC(=O)[C@H](CCSC)NS(=O)(=O)c1ccccc1Br	5.2%	4.7%	2.5%	4.8%	-1.1%
SMILES	MCF10A rerep	ELG1 DNA repair	SW480 rereplic	RORg inh	VP16 counter
Cc1ccc(/C=C2\SC(=S)N(CCCC(=O)NNC(=O)c3ccccc3O)C2=O)cc1	2.2%	?	0.5%	1.58µM*	2.82µM*
CC(C)Oc1ccc(C(=O)NCCCNC(=O)c2ccccn2)cc1	-3.9%	-1.2%	-6.0%	13.6%	-15.2%
CCOC(=O)Cc1csc(/N=C/c2c(O)n(-c3ccccc3C(F)(F)F)c(=O)c3ccccc23)n1	-1.5%	13µM*	-5.3%	-11.8%	4.1%
COC(=O)C1=C(C)N(Cc2ccccc2)C(=S)N[C@H]1c1ccccc1	-9.0%	-0.4%	?	3.16µM*	15.8µM*
CCOC(=O)c1c(CN2CCOCC2)n(-c2ccccc2)c2cc(Br)c(OC)cc12	23.1µM*	?	?	-23.6%	-2.5%
Cc1nc(N2CCOCC2)c2c(C)c(C(=O)Nc3ccccc3C(F)(F)F)sc2n1	1.0%	16.4µM*	2.7%	35.9%	8.6%
COc1ccc(-c2nc(N)ncc2Oc2ccccc2Br)c(O)c1	?	-19.5%	18.5%	-27.4%	-28.3%
CCn1c(C)nc2cc(-c3nnc(-c4c(-c5ccccc5)noc4C)o3)ccc21	?	20.6µM*	-8.8%	?	5.01µM*
COc1ccccc1C(CNC(=O)CCNS(=O)(=O)c1ccc(Br)cc1)N1CCCC1 (centres undefined)	-3.9%	.	6.51µM*	.	.
CN(C)S(=O)(=O)c1ccc(C(=O)N2CC(=O)Nc3ccc(F)cc3C2c2ccc(F)cc2)cc1 (centres undefined)	-7.3%	-8.1%	-9.9%	3.4%	3.8%
S=C(NCc1ccc2c(c1)OCO2)NC1CC1	-31.1%	1.5%	-1.9%	12.6µM*	?
O=c1[nH]nc(-c2ccc([N+](=O)[O-])o2)c(=O)[nH]1	-19.2%	.	-4.5%	.	.
Cc1ccc(Nc2nc3ccccc3c(=O)[nH]2)cc1C	16.0%	?	0.9%	?	-15.9%
COc1cccc(=O)c2c(C)n(-c3cc(C)cc(C)c3)c(C)c12	?	-4.2%	0.0%	-19.7%	-5.5%
CCOc1ccccc1N1CCN(C(=O)c2cc3ccccc3cc2OC)CC1	2.06µM*	3.8%	14.6µM*	.	.
Cc1nc(N2CCN(c3ccccn3)CC2)c2c(C)c(C(=O)N3CCN(c4cccc(Cl)c4)CC3)sc2n1	?	11.6µM*	5.9%	7.9%	-10.8%
CCn1cc(C(=O)NCc2cccnc2)c(=O)c2cc(F)c(N3CCN(C(=O)c4ccco4)CC3)cc21	3.2%	20.6µM*	-2.5%	9.5%	-19.4%
Cc1ccc(-c2nc(C)c(C(=O)O)s2)cc1	-8.4%	?	-13.9%	8.91µM*	?
Cc1ccc(C(=O)Nc2nc(=O)n(C)s2)cc1	4.7%	?	-1.1%	8.91µM*	11.2µM*
c1ccc(-c2ccncc2)nc1	1.4%	20.7%	-10.5%	.	.
CC(C)CC(C(=O)NC1CCCCC1)N(Cc1ccccc1)C(=O)c1snc(C(N)=O)c1N (centres undefined)	?	-9.2%	?	38.4%	5.9%
Cc1ccc2oc(=O)c(/C=C(\O)C(C)(C)C)nc2c1	10.1%	-6.3%	-24.0%	5.01µM*	-21.1%
O=C(Nc1nc2n(n1)C(c1ccc(Cl)cc1)CC(c1ccc(Cl)cc1)N2)c1ccco1 (centres undefined)	?	?	10.3%	3.16µM*	3.55µM*
Cc1cc(C)nc(-n2nc(C)cc2NC(=O)CN2CCC(C)CC2)n1	10.7%	-19.8%	-7.6%	?	?
S=c1[nH]nc(-c2cccnc2)n1Cc1ccccc1	-0.2%	0.7%	-9.4%	?	?
O=C(CSc1nncn1-c1ccccn1)Nc1cccc(Cl)c1	-4.4%	22.0%	-10.8%	7.9%	-10.8%
